GPR151 activ: human GPR151 activation; PathHunter beta-arrestin GPR151 cells, luminescence; activation, % at 11.2 µM; hit rate 1% among 650,000; in the data active = activation above about 4.9%;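 note: 0% = median of compound wells and 100% = cells with positive control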
TEAD-YAP inh: TEAD-YAP interaction inhibition. inhibition, % at 9.12 µM. AID 1259422. hit rate 1.4% among 640,000. HEK-TIYL cells, TEAD-Gal4/YAP UAS-luciferase luminescence; in the data active = inhibition above about 32%;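 note: 0% = median of test compound wells and 100% = reference inhibitor wells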
MITF primary: inhibitors of human MITF; O75030; AlphaScreen MITF homodimerization, bead proximity signal; inhibition, % at 2.6 µM; hit rate 0.91% among 650,000; in the data active = inhibition above about 50%;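 note: 0% = vehicle wells with protein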
FBW7 activator: human FBW7 E3 ligase activation, primary screen; Q969H0; AlphaScreen FBW7–phospho-cyclin E peptide binding, activator screen; normalized activity (activation), % at 26.1 µM; hit rate 0.13% among 650,000; in the data active = normalized activity above about 1.9%;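 note: purified mutant Fbw7 with reduced substrate affinity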
Target sequence (Q969H0 whole entry, looked up): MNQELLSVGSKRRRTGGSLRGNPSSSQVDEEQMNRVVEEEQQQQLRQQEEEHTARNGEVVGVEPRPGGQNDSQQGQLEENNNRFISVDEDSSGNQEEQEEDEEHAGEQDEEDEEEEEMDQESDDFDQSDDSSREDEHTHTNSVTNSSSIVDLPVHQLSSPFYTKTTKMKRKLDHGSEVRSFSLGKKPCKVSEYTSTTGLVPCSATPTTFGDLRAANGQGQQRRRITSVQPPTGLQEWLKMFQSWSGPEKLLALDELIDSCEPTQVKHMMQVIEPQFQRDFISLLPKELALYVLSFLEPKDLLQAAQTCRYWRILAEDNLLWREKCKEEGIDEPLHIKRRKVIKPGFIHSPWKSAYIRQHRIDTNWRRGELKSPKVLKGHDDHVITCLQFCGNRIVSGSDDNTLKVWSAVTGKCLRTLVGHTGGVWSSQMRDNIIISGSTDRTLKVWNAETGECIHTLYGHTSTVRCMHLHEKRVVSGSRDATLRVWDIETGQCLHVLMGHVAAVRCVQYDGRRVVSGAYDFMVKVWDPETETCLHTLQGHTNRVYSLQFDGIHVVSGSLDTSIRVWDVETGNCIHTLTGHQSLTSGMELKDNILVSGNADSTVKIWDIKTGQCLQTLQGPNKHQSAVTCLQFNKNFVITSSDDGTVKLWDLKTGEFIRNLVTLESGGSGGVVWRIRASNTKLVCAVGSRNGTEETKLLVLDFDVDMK
MITF confirm: confirmation of human MITF inhibitors | hit rate 16% among 4,700 | inhibition, % at 2.6 µM | shares compounds with MITF primary | AlphaScreen MITF homodimerization, biotin/His-MITF beads;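 active = inhibition above a cutoff derived from the DMSO control wells, cut at about 28% in these data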;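 note: 0% = MITF dimer wells with DMSO only; inhibitors lower the bead chemiluminescence by keeping MITF from dimerizing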
AlphaScreen intf2: optically interferes with AlphaScreen signal. shares compounds with MITF primary. LysRS AlphaScreen counterscreen, signal interference, triplicate. inhibition, % at 2.6 µM. hit rate 7.6% among 4,700. AID 1259376;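 active = inhibition above a cutoff derived from the DMSO control wells, cut at about 30% in these data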
The depositor's hits bear a star; . = not tested or not shown. Only some compounds are listed: those with a hit (about 3.5% of all), similar ones and a draw of the others.

SMILES	GPR151 activ	TEAD-YAP inh	MITF primary	FBW7 activator	MITF confirm	AlphaScreen intf2
O=C1CN=C(c2cccc([N+](=O)[O-])c2)c2cc([N+](=O)[O-])ccc2N1	0	1	-2	0	.	.
Cc1nc(C)n(-c2ccc(Nc3cc(-c4cn[nH]c4)ccn3)cc2)n1 (tested in a mixture with another compound)	0	-1	9	0	.	.
COc1ccc(CNCCc2c[nH]c3ccccc23)c(OC)c1	2	-4	20	1	.	.
COc1ccc(CN2CCN(C(=O)COc3ccc(Cl)cc3)CC2)cc1	0	5	58*	0	14	17
CN(C)c1ccc(/C=C2/C(=O)NC(=S)N(c3ccccc3F)C2=O)cc1	1	4	10	0	.	.
CCC(CC)N1CCN(Cc2cccc(OC)c2)CC1	2	-2	73*	0	6	12
COc1cc(C)c(CN2CCN(CCO)CC2)cc1C	1	2	51*	0	2	5
CCOc1cccc(OCC)c2c(C)nc(C)c1-2	2	8	76*	0	82*	-2
COC(=O)CCN1CC2CC(C1)c1cccc(=O)n1C2 (stereo not drawn)	0	0	12	0	.	.
COc1ccccc1CN1CCN(Cc2ccc(SC)cc2)CC1	0	-6	81*	0	13	15
CCO/C(C)=C/c1sc2ccccc2[n+]1CCO	0	1	13	0	.	.
N#CC1=C2N=C(N)c3c(sc4c3CCCC4)N2C2=C(C(=O)CCC2)C1c1ccc(Cl)cc1Cl (stereo not drawn)	1	-3	6	0	.	.
CC(C)N1CCN(Cc2ccncc2)CC1	-1	-1	82*	0	3	12
COc1cccc(CNC(=O)c2cn(Cc3ccccc3)c3cc(-c4cn[nH]c4)ccc23)c1	2	0	-3	0	.	.
O=C(c1ccccc1)c1cc(Cl)ccc1NC(=O)c1c(O)c2ccccc2[nH]c1=O	-1	-5	-4	0	.	.
CCc1ccc(CN2CCN(Cc3ccc(CC)cc3)CC2)cc1	1	8	67*	0	3	4
NC(N)=Nc1ccc2[nH]c3c(c2c1)C[C@@]1(O)C2Cc4ccc(O)c5c4[C@@]1(CCN2CC1CC1)C3O5 (stereo partly drawn)	1	.	-1	0	.	.
CC(C)N1CCN(Cc2cccc([N+](=O)[O-])c2)CC1	1	-20	67*	0	4	10
COc1ccc(OC)c(N2C(=O)/C(=C\c3ccco3)C(=O)NC2=S)c1	4	-7	79*	0	.	.
CCOc1ccc(CN2CCN(Cc3ccc(Cl)cc3)CC2)cc1	0	4	58*	0	20	14
Cc1cccn2c(CNC(C)Cc3cccnc3)c(C(=O)N3CCCCC3)nc12 (stereo not drawn)	-1	0	1	0	.	.
Clc1cccc(CN2CCN(Cc3ccccc3Br)CC2)c1	-1	-6	77*	0	9	4
CCN1CCN(Cc2cc(OC)c(OC)cc2Br)CC1	0	-1	4	0	.	.
Cc1ccc(CN2CCN(Cc3cccc(C)c3)CC2)cc1	1	7	64*	0	9	18
COc1ccc(C2SCC(=O)Nc3c2c(-c2ccccc2)nn3-c2ccccc2)cc1OC (stereo not drawn)	0	52*	19	1	.	.
SMILES	GPR151 activ	TEAD-YAP inh	MITF primary	FBW7 activator	MITF confirm	AlphaScreen intf2
Cc1cccc(CN2CCN(Cc3ccccc3C)CC2)c1	0	-6	64*	0	-3	-4
COc1cc(OC)c(OC)cc1CN1CCN(C(C)C)CC1	-2	7	68*	0	4	3
Cc1cccc(CN2CCN(Cc3ccccc3Cl)CC2)c1	0	-2	51*	0	10	15
COc1ccccc1/C=C/c1nc2ccccc2c(=O)n1-c1ccc(F)c(Cl)c1	0	25	5	0	.	.
CCc1ccc(CN2CCN(Cc3cccc(C)c3)CC2)cc1	0	-8	39	0	.	.
COc1ccc(-n2c(/C=C\c3ccccc3F)nc3ccccc3c2=O)cc1	1	-7	-17	0	.	.
COc1cc(C)c(/C=C/[N+](=O)[O-])cc1C(C)C	0	37*	-9	0	.	.
CC(C)N1CCN(C2CC3CCC2C3)CC1 (stereo not drawn)	-1	4	61*	0	-12	2
O=C(c1ccncc1)N1CCN(C2C3CC4CC(C3)CC2C4)CC1 (stereo not drawn)	1	11	76*	0	-3	-3
O=C(COc1ccccc1)N1CCN(Cc2cccc(F)c2)CC1	-1	9	45	0	.	.
Clc1ccc(NC2CN3CCC2CC3)cc1 (stereo not drawn)	0	-5	4	0	.	.
Cc1[nH]c2c(Cl)c(Cl)ccc2c1CCN	1	24	3	0	.	.
CCOc1ccc(CN2CCN(Cc3cccc(Cl)c3)CC2)cc1	-1	6	67*	0	-1	-2
CCC(C)N1CCN(Cc2ccc(OC)cc2)CC1 (stereo not drawn)	-1	-1	69*	0	1	12
COP1(=S)C2=C(N3CCCC3)CCCC2=NN1c1ccccc1 (stereo not drawn)	-1	8	4	0	.	.
Fc1cccc(CN2CCN(Cc3ccccc3F)CC2)c1	0	-1	70*	0	7	-6
CC(C)N1CCN(Cc2cccc(Br)c2)CC1	0	12	82*	0	14	13
COc1ccc(CN2CCN(CC(C)C)CC2CCO)c(C)c1C (stereo not drawn)	0	12	-7	0	.	.
CN1C(=O)N(CC(=O)c2ccccc2)C(=O)C(C)(C2=CCCCC2)C1=O (stereo not drawn)	1	-9	0	0	.	.
Clc1ccc(CN2CCN(Cc3cccc(Cl)c3)CC2)cc1	0	-2	71*	0	17	17
CC(C)N1CCN(Cc2ccco2)CC1	1	-2	62*	0	7	-3
CCC(C)N1CCN(Cc2cccc(Br)c2)CC1 (stereo not drawn)	1	9	73*	0	8	15
COc1ccccc1CN1CCN(Cc2ccccc2)CC1	0	-7	88*	0	9	11
CN1CCc2[nH]c(=S)c(C#N)c(-c3ccc(F)cc3)c2C1	0	4	7	0	.	.
CCc1ccc(CN2CCN(Cc3ccccc3OC)CC2)cc1	0	-3	72*	0	16	18
O=C(c1ccncc1)N1CCN(C2CC3CCC2C3)CC1 (stereo not drawn)	2	-4	64*	0	1	14
